Wee1 stabilizer: blocks degradation of human Wee1 kinase; P30291; HeLa Luc-Wee1K328M stability, luciferase luminescence; 100% = proteasome inhibitor MG132 effect; reporter increase, % at 5 µM; 220,000 tested, 1.2% active;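 active = activation above the mean of all tested compounds plus 3 SD, set per screening run, cut at about 8.8% in these data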;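 note: cells exposed to compound for 20 h before luminescence read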
Target sequence (P30291 whole entry K328M): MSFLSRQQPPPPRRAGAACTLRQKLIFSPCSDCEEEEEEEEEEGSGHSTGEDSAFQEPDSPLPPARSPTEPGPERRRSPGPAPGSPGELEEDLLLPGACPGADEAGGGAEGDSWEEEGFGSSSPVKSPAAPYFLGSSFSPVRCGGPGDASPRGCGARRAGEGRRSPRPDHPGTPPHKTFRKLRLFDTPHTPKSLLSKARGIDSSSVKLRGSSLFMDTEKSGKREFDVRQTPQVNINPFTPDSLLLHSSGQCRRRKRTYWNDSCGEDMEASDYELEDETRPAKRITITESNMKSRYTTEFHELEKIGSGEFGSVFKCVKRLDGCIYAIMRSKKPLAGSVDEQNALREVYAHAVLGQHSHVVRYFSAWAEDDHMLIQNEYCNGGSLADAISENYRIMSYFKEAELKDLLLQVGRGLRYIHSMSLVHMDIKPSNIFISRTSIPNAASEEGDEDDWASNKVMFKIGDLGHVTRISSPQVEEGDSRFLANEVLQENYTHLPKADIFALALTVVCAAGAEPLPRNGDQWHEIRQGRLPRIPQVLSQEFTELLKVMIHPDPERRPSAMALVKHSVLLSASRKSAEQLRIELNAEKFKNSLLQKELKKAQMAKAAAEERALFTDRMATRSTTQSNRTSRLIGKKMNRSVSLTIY
Hsp70 act: transcriptional activators of Hsp70. activation, % at 10 µM. 200,000 tested, 0.04% active. HeLa Hsp70 promoter luciferase reporter, luminescence; scaled: vehicle 0, proteasome-inhibitor control 100%. AID 1203;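 active = activation above the mean across all tested compounds plus 3 SD, cutoff set per campaign, cut at about 5.5% in these data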
HMGR II inh: E. faecalis class II HMG-CoA reductase inhibition; 190,000 tested, 0.41% active; purified E. faecalis HMGR, NADPH absorbance 340 nm kinetic; AID 1066; inhibition, % at 10 µM;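 active = inhibition above a set limit, the median over all tested compounds plus 3 SD, cut at about 9.5% in these data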;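 note: enzyme runs in reverse so mevalonate oxidation gives rising NADPH absorbance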
Arbovirus inh: antivirals against arbovirus infection. AID 1251. arbovirus infection cell-based antiviral screen. inhibition, % at 10 µM. 200,000 tested, 0.37% active; in the data active = inhibition above about 30%
PKD1 kinase inh: PKD1 (human) kinase inhibition | 200,000 tested, 0.056% active | PKD1 kinase fluorescence polarization assay | inhibition, % (no concentration beside the values) | Q15139 | AID 797; in the data active = inhibition above about 50%
A number is an active result. Sampled rows, rich in hits. Any-hit rate of the full collection: about 2%.

CCCOP(=O)(OCCC)c1nc(-c2ccccc2)oc1NCc1ccccc1 was read as Wee1 stabilizer inactive, Hsp70 act inactive, HMGR II inh 17, Arbovirus inh inactive and PKD1 kinase inh inactive.
For CCOC(=O)C1(CCOC)CCN(Cc2nc(C(C)C)cs2)CC1 the results were Wee1 stabilizer inactive, Hsp70 act inactive, HMGR II inh inactive, Arbovirus inh inactive and PKD1 kinase inh inactive.
Screening Cc1nn(C)c(C)c1C1Nc2ccccc2C(=O)N1O (configuration not stated) returned Wee1 stabilizer inactive, Hsp70 act inactive, HMGR II inh inactive, Arbovirus inh inactive and PKD1 kinase inh inactive.
For CN(C)/C=C(/C(=O)c1ccc(Cl)cc1)S(=O)(=O)c1ccc(Cl)cc1 the results were Wee1 stabilizer inactive, Hsp70 act inactive, HMGR II inh 12, Arbovirus inh inactive and PKD1 kinase inh inactive.
`O=C/C(=C\Nc1ccc(Cl)cn1)c1nc2cc(Cl)ccc2o1` gave Wee1 stabilizer inactive, Hsp70 act inactive, HMGR II inh inactive, Arbovirus inh 30.3 and PKD1 kinase inh inactive.
For COc1ccc(O)c(-c2cc(-c3cccc(Br)c3)n[nH]2)c1 the results were Wee1 stabilizer inactive, Hsp70 act inactive, HMGR II inh inactive, Arbovirus inh inactive and PKD1 kinase inh inactive.
Screening Cc1cccc(NC(=O)c2ccc(-c3ccccc3[N+](=O)[O-])o2)c1 returned Wee1 stabilizer inactive, Hsp70 act inactive, HMGR II inh 10, Arbovirus inh inactive and PKD1 kinase inh inactive.
`O=C(NC1CCCC1)C(c1ccsc1)N(CCc1ccccc1)C(=O)Cc1cccs1` (configuration not stated) gave Wee1 stabilizer inactive, Hsp70 act inactive, HMGR II inh inactive, Arbovirus inh inactive and PKD1 kinase inh inactive.
Screening NC(=O)c1ccsc1NC(=O)c1coc2ccccc2c1=O returned Wee1 stabilizer 10, Hsp70 act inactive, HMGR II inh inactive, Arbovirus inh inactive and PKD1 kinase inh inactive.
Screening Cc1cc(NCCCN2CCOCC2)n2nc(C)c(-c3ccccc3)c2n1 returned Wee1 stabilizer inactive, Hsp70 act inactive, HMGR II inh inactive, Arbovirus inh inactive and PKD1 kinase inh inactive.
`Oc1ccccc1CN1CCC(C(O)(c2ccccc2)c2ccccc2)CC1` gave Wee1 stabilizer inactive, Hsp70 act inactive, HMGR II inh inactive, Arbovirus inh inactive and PKD1 kinase inh inactive.
Screening COc1cccc(C2=CC(c3ccc(N(C)C)cc3)n3ncnc3N2)c1 (configuration not stated) returned Wee1 stabilizer inactive, Hsp70 act inactive, HMGR II inh inactive, Arbovirus inh 46 and PKD1 kinase inh inactive.
For CCN(CC)S(=O)(=O)c1ccc(N2CCOCC2)c(NC(=O)c2cc(-c3ccccn3)nc3ccccc23)c1 the results were Wee1 stabilizer inactive, Hsp70 act inactive, HMGR II inh 12, Arbovirus inh inactive and PKD1 kinase inh inactive.
`CCCCn1nc(C(=O)Nc2cc(S(=O)(=O)N(C)C)ccc2C)c2ccccc2c1=O` gave Wee1 stabilizer inactive.
Screening Cc1oc2ccc(NS(=O)(=O)c3cccc4cccnc34)cc2c1C(=O)OC(C)C returned Wee1 stabilizer inactive, Hsp70 act inactive, HMGR II inh inactive, Arbovirus inh inactive and PKD1 kinase inh inactive.
CN1/C(=C/C2CC(=O)NC2=O)C(C)(C)c2ccccc21 (configuration not stated) was read as Wee1 stabilizer 13, Hsp70 act inactive, HMGR II inh inactive, Arbovirus inh inactive and PKD1 kinase inh inactive.
Screening CC(=O)c1cccc(NC(=O)CN(C)Cc2ccc(OC(F)F)cc2)c1 returned Wee1 stabilizer inactive.
Screening Cc1nc(NC(=O)c2ccc(Br)s2)sc1C(=O)N(C)C returned Wee1 stabilizer 11, Hsp70 act inactive, HMGR II inh inactive, Arbovirus inh inactive and PKD1 kinase inh inactive.
Screening CCOc1cc(C(=O)Nn2cnnc2)cc(OCC)c1OCC returned Wee1 stabilizer 8.9, Hsp70 act inactive, HMGR II inh inactive, Arbovirus inh inactive and PKD1 kinase inh inactive.
Screening Clc1ccc(CSc2nnc(-c3ccncc3)o2)cc1 returned Wee1 stabilizer inactive, Hsp70 act inactive, HMGR II inh inactive, Arbovirus inh inactive and PKD1 kinase inh inactive.
For Oc1ccc(Br)cc1-c1cc(-c2ccc(Cl)cc2)n[nH]1 the results were Wee1 stabilizer inactive, Hsp70 act inactive, HMGR II inh inactive, Arbovirus inh 74 and PKD1 kinase inh inactive.
`O=C(COc1ccc(Oc2ccccc2)cc1)NCc1cn2ccccc2n1` gave Wee1 stabilizer 10, Hsp70 act inactive, HMGR II inh inactive, Arbovirus inh inactive and PKD1 kinase inh inactive.
For CCC(CC)c1nnc(NC(=O)[C@@H](NC(=O)c2cccc(C)c2)C(C)C)s1 the results were Wee1 stabilizer inactive, Hsp70 act inactive, HMGR II inh inactive, Arbovirus inh inactive and PKD1 kinase inh inactive.
Screening Cc1ccc2nc(-c3ccccc3Cl)cc(C(=O)Nc3cc(C)on3)c2c1 returned Wee1 stabilizer inactive, Hsp70 act inactive, HMGR II inh inactive, Arbovirus inh 34.1 and PKD1 kinase inh inactive.
Screening CC(=O)Nc1cccc(NC(=O)C(=O)c2cn(CC(=O)N3CCCCC3)c3ccccc23)c1 returned Wee1 stabilizer inactive, Hsp70 act inactive, HMGR II inh inactive, Arbovirus inh inactive and PKD1 kinase inh inactive.
Screening CC1(C)CC(=O)C(C2C3=C(CC(C)(C)CC3=O)OC3=C2C(=O)CC(C)(C)C3)=C(O)C1 returned Wee1 stabilizer inactive.
`O=C(O)CCCCCn1c(SCC(=O)c2ccc(O)c(O)c2)nc2ccsc2c1=O` gave Wee1 stabilizer inactive, Hsp70 act inactive, HMGR II inh 13, Arbovirus inh inactive and PKD1 kinase inh inactive.
Screening O=C(c1ccc2c(Cl)c3c(nc2c1)CCCC3)N1CCC(N2CCCCC2)CC1 returned Wee1 stabilizer inactive, Hsp70 act inactive, HMGR II inh 11, Arbovirus inh inactive and PKD1 kinase inh inactive.
Screening COC1=C/C(=C/c2c(N)n3nc(-c4ccc(C)cc4)sc3nc2=O)C=CC1=O returned Wee1 stabilizer inactive, Hsp70 act inactive, HMGR II inh inactive, Arbovirus inh 32 and PKD1 kinase inh inactive.
`CCOC(=O)C/C(N)=N/NC(=O)c1ccc(Cl)cc1Cl` gave Wee1 stabilizer 11, Hsp70 act inactive, HMGR II inh inactive, Arbovirus inh inactive and PKD1 kinase inh inactive.
For CN1CCN(C(=O)c2ccccc2NC(=O)Cc2ccccc2)CC1 the results were Wee1 stabilizer 10.2, Hsp70 act inactive, HMGR II inh inactive, Arbovirus inh inactive and PKD1 kinase inh inactive.
For Oc1ccc2oc3c(c2c1C=NCc1ccncc1)CCCC3 the results were Wee1 stabilizer 25.
`CC1Cc2ccccc2N1C1=CC(=O)CCC1` (configuration not stated) gave Wee1 stabilizer inactive, Hsp70 act inactive, HMGR II inh inactive, Arbovirus inh inactive and PKD1 kinase inh inactive.
Screening O=C(CN(c1ccc(F)cc1)S(=O)(=O)c1ccc2c(c1)OCCO2)NCc1ccncc1 returned Wee1 stabilizer inactive, Hsp70 act inactive, HMGR II inh inactive, Arbovirus inh inactive and PKD1 kinase inh inactive.
Screening CCc1cc(=O)oc2cc(C)cc(OCC(C)=O)c12 returned Wee1 stabilizer 10.5.
For O=S1(=O)C=C(SCc2ccccc2)Nc2ccccc21 the results were Wee1 stabilizer inactive, Hsp70 act inactive, HMGR II inh inactive, Arbovirus inh inactive and PKD1 kinase inh inactive.

Bioassay records deposited in PubChem BioAssay by several laboratories.
